The campaign covered roughly 1,300 compounds. About 980 (75%) were called active. Inconclusive results (about 4%) are left out. This is one part of the list. Unmarked numbers belong to inactive results.
Molecular target: Sulfhydryl oxidase 1 (Homo sapiens) (UniProt O00391)
Experiment: inhibition of human sulfhydryl oxidase QSOX1 – biochemical, HyperBlu H2O2 luminescence, HTS, primary screen (AID 1347420); also: values above 100% were filed as inconclusive
Conditions: recombinant QSOX1, HyperBlu H2O2 luminescence; at 12.5 µM; hits give high values; active = any value above zero

Sequence of Sulfhydryl oxidase 1 (Homo sapiens) (O00391 whole entry, looked up): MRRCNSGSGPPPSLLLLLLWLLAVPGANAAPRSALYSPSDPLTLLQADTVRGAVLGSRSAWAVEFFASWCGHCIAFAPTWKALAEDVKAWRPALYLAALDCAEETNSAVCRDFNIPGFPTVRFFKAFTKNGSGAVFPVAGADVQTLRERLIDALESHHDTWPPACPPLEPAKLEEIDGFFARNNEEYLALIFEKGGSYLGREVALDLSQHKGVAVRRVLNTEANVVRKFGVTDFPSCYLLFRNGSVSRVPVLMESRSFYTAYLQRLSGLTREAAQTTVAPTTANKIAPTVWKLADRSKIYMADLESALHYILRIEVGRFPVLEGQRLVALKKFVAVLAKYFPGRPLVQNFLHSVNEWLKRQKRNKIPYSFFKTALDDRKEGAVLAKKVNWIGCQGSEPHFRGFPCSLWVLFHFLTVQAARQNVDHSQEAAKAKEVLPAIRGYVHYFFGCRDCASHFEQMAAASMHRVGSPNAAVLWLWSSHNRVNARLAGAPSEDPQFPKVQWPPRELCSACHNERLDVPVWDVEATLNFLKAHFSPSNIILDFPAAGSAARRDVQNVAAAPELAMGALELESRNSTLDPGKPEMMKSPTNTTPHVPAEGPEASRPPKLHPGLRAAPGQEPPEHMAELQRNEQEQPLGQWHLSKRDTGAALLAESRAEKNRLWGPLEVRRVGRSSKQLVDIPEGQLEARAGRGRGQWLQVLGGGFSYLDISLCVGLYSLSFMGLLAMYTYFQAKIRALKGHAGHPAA

SMILES	inhibition
O=NN(CCCl)C(=O)NCCCl	10.3% (active)
O=C1c2ccccc2C(=O)c2c(NCCc3ccc(O)cc3)ccc(NCCc3ccc(O)cc3)c21	60.9% (active)
CC(N)C(=O)OC(C)(C)Cc1ccc(Cl)cc1 (stereo unspecified)	5.6% (active)
NC(=S)c1ccc[n+]([C@@H]2O[C@@H](COP(=O)([O-])OP(=O)(O)OC[C@H]3O[C@@H](n4cnc5c(N)ncnc54)C(OP(=O)(O)O)[C@H]3O)C(O)C2O)c1 (stereo partly specified)	4.8% (active)
CCNC(=O)[C@H]1O[C@@H](n2cnc3c(N)nc(NCCc4ccc(CCC(=O)O)cc4)nc32)C(O)[C@H]1O (stereo partly specified)	45.5% (active)
Clc1ccc(Cn2c(CN3CCCC3)nc3ccccc32)cc1	-2.3%
CC(=O)N[C@H]1[C@H]([C@H](O)[C@H](O)CO)OC(C(=O)O)=C[C@@H]1O	18.1% (active)
O=C(O)CCC(C(=O)O)N1C(=O)c2ccccc2C1=O (stereo unspecified)	-7.5%
CC1CC2C3CCC4=CC(=O)C=C[C@]4(C)[C@@]3(F)[C@@H](O)C[C@]2(C)[C@@]1(O)C(=O)CO (stereo partly specified)	11.4% (active)
COc1ccc2c(c1)CCC1C2CC[C@@]2(C)C1CC[C@@H]2NCCCCCCN1C(=O)CCC1=O (stereo partly specified)	8.2% (active)
O=Nc1ccc2oc(=O)ccc2c1	85% (active)
CN(C)C(=O)/N=N/C(=O)N(C)C	13.5% (active)
CC(C)COCC(CN(Cc1ccccc1)c1ccccc1)N1CCCC1 (stereo unspecified)	40.1% (active)
CC(=O)Nc1nnc(S(N)(=O)=O)s1	14.5% (active)
COc1ccc2c(c1)CCC1C2CC[C@@]2(C)C1CC[C@@H]2NCCCCCCN1C(=O)C=CC1=O (stereo partly specified)	7.6% (active)
CCN(CC)CCNC(=O)c1ccc(N)cc1	7.8% (active)
C=C1C[C@@]23CC[C@H]4[C@@](C)(CCC[C@@]4(C)C(=O)OC4OC(CO)C(O)C(O)C4O)[C@@H]2CCC1(OC1OC(CO)C(O)C(O)C1OC1OC(CO)C(O)C(O)C1O)C3 (stereo partly specified)	-13.9%
O=c1[nH]c(=S)[nH]c(-c2ccccc2)c1Cc1c(O)ccc2ccccc12	55.9% (active)
C[C@]12CCC(=O)C=C1CC[C@@H]1[C@@H]2C(=O)C[C@@]2(C)[C@H]1CC[C@]2(O)C(=O)CO	-1.4%
COc1ccccc1N1CCN(CCN(C(=O)c2ccc(I)cc2)c2ccccn2)CC1	28.5% (active)
Cc1ccc([N+](=O)[O-])cc1S(=O)(=O)N(C)C	-9.6%
CN1C(=O)CC[C@H]1c1cccnc1	3.9% (active)
Cc1cc2c(cc1Cl)N(C(=O)Nc1ccc(Oc3cccnc3C)nc1)CC2	2.9% (active)

SMILES	inhibition
CCc1cccc(N(C)C(N)=Nc2cccc3ccccc23)c1	-10.9%
OC[C@H]1O[C@H](n2cnc3c(N[C@H]4CCC[C@@H]4O)ncnc32)[C@H](O)[C@@H]1O	5.7% (active)
CC(C(O)c1ccc(O)cc1)N1CCC(Cc2ccccc2)CC1 (stereo unspecified)	4% (active)
Nc1ccn([C@@H]2O[C@H](CO)[C@@H](O)C2O)c(=O)n1 (stereo partly specified)	-7%
CCCCCCC(=O)OC1CC(C)(C)NC(C)(C)C1	-7.9%
CC(C)Cn1c(=O)n(C)c(=O)c2[nH]cnc21	-4.6%
CC(C)(C)NCC(O)c1cc(O)cc(O)c1 (stereo unspecified)	3% (active)
Nc1ncnc2c1ncn2C1CCCO1 (stereo unspecified)	-13.6%
CCCCCN(CCCCC)C(=O)C(CCC(=O)O)NC(=O)c1ccc(Cl)c(Cl)c1 (stereo unspecified)	13.5% (active)
NC(N)=NC(=O)Cc1c(Cl)cccc1Cl	16.4% (active)
Clc1ccc2c(c1)N=C(N1CCNCC1)c1ccccc1N2	69.5% (active)
Cn1ccnc1	9.1% (active)
O=C(Nc1nc2ccccc2n1CCN1CCOCC1)c1cccc([N+](=O)[O-])c1	-17.8%
N[C@H](C(=O)O)[C@H](Cc1ccccc1)C(=O)O	4.3% (active)
COCCc1ccc(OCC(O)CNC(C)C)cc1 (stereo unspecified)	-17.5%
Oc1ccc(Cn2cc[nH]c2=S)cc1	22.2% (active)
Cc1cc(NC2CCCCC2)nc(-n2nc(C)cc2C)n1	6.3% (active)
N[C@@H](CCC(=O)N[C@H](CSN=O)C(=O)NCC(=O)O)C(=O)O	15.7% (active)
NC(=O)C(=O)O	11% (active)
COc1ccccc1CNCCCCCCNCCCCCCCCNCCCCCCCNc1ccccc1OC	0.8% (active)
CCN(CC)CCOC(=O)C1(C2CCCCC2)CCCCC1	28.2% (active)
CNc1ncnc2c1ncn2[C@@H]1O[C@H](CO)[C@H](O)C1O (stereo partly specified)	12% (active)
CC(=O)N[C@H](C(=O)O)C(C)(C)SN=O	10.5% (active)

SMILES	inhibition
Cc1cccc(C)c1OCC(N)C(C)C (stereo unspecified)	15.4% (active)
O=C(Nc1ccccc1)c1cc([N+](=O)[O-])ccc1Cl	35.3% (active)
CCCCCCCCCC(=O)NC(CN1CCOCC1)[C@H](O)c1ccccc1 (stereo partly specified)	-17.8%
NNCCc1ccccc1	9.9% (active)
CC(C)NC[C@H](O)COc1ccc(CC(N)=O)cc1	-4.6%
Nc1ccc2c3c(cccc13)C(=O)NC2=O	13.7% (active)
C[C@]12C=CC(=O)C=C1CC[C@@H]1C2=CC[C@]2(C)[C@@H](C(=O)CN3CCN(c4cc(N5CCCC5)nc(N5CCCC5)n4)CC3)CC[C@@H]12	21.5% (active)
NC(=O)NO	11.4% (active)
O=C(c1ccc(Cl)cc1)N1CCN(c2ccc([N+](=O)[O-])c3ncccc23)CC1	24.1% (active)
CCc1c(C)[nH]c2c1C(=O)C(CN1CCOCC1)CC2 (stereo unspecified)	17.7% (active)
COC(=O)C(C)(N)Cc1ccc(O)cc1 (stereo unspecified)	2.3% (active)
CN(C)c1cc2c(Nc3ccc4c(cnn4Cc4ccccc4)c3)ncnc2cn1	15.4% (active)
O=C(O)CCC/C=C\C[C@@H]1[C@@H](/C=C/[C@H](O)C2Cc3ccccc3C2)[C@@H](F)C[C@@H]1O	-13.7%
CCCn1c(=O)[nH]c(=O)c2[nH]cnc21	3.6% (active)
NCCS	28.5% (active)
C[C@@H](CN1CCC(Cc2ccccc2)CC1)[C@@H](O)c1ccc(O)cc1	3.7% (active)
CCCC(C(=O)OCCN(CC)CC)(c1ccccc1)c1ccccc1	6.2% (active)
N[C@@H](Cc1c[nH]c2ccccc12)C(=O)O	3.4% (active)
CCCCCCCCCCCCCCCC(=O)NCCO	8.6% (active)
Cc1scc2c1N(C(=O)CN1CCN(C)CC1)c1ccccc1NC2=O	1.1% (active)
Cc1cc(C(C)(C)C)c(O)c(C)c1CC1=NCCN1	11.2% (active)
O=C1N(c2ccccc2)c2ccccc2C1(Cc1ccncc1)Cc1ccncc1	7.6% (active)
O=C(/C=C/c1ccc(O)cc1)c1ccc(O)cc1O	58.4% (active)

SMILES	inhibition
C=C1C(=O)O[C@@H]2[C@H]3O[C@]3(C)CCC=C(C)CC[C@@H]12	-3.6%
CS(=O)(=O)Nc1ccc([N+](=O)[O-])cc1Oc1ccccc1	97.4% (active)
CC1=C(CC(=O)O)c2cc(F)ccc2/C1=C\c1ccc(S(C)=O)cc1 (stereo unspecified)	14.1% (active)
O=C1C2C=CC=CC2=NC(=S)N1CCN1CCC(=C(c2ccc(F)cc2)c2ccc(F)cc2)CC1 (stereo unspecified)	4.1% (active)
CCCc1c(-c2ccc(O)cc2)nn(-c2ccc(O)cc2)c1-c1ccc(O)cc1	68.4% (active)
CN(C)S(=O)(=O)c1ccc2c(c1)/C(=C/c1cc3c([nH]1)CCCC3)C(=O)N2	52.1% (active)
CC(=O)SC1CC2=CC(=O)CC[C@]2(C)C2CC[C@@]3(C)C(CC[C@@]34CCC(=O)O4)C12 (stereo partly specified)	5.4% (active)
CCCCC[C@H](CC(=O)NO)C(=O)N[C@H](C(=O)N1CCC[C@H]1CO)C(C)C	-27.8%
CN1CCc2cc(O)c(O)cc2C(c2ccccc2)C1 (stereo unspecified)	67.4% (active)
NC(=O)c1cccc(N)c1	19% (active)
Fc1ccc([C@@H]2CCNC[C@H]2COc2ccc3c(c2)OCO3)cc1	15.8% (active)
CCC(=O)N1CCN(C(=O)c2ccccc2)CC1	3.1% (active)
COC1=C(OC)C(=O)c2ccccc2C1=O	37.3% (active)
CN(C)C(=O)n1nnnc1Cc1ccc(-c2ccccc2)cc1	2.4% (active)
Cc1cn[nH]c1	-6.5%
O=C1c2c(O)cc(O)cc2OC(c2ccc(O)c(O)c2)C1O (stereo unspecified)	65.2% (active)
CCN1CCc2nc(N)oc2CC1	48.7% (active)
COc1ccc2c(c1)c(CC(=O)O)c(C)n2C(=O)c1ccccc1	9% (active)
CCCCCC[C@@H]([C@@H](C)O)n1cnc2c(N)ncnc21	7.4% (active)
CCCn1c(=O)c2[nH]c(-c3ccc(S(=O)(=O)O)cc3)nc2n(CCC)c1=O	20.3% (active)
NCCCCC(=O)O	19.4% (active)
COc1ccccc1OCCNCC(O)COc1cccc2[nH]c3ccccc3c12 (stereo unspecified)	11% (active)
